Hit rate of the full screen: of about 200,000 compounds, about 520 (0.26%) were called active.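 Rule for the calls: active = tissue-nonspecific alkaline phosphatase inhibition above about 50% at 20 µM in the single-dose screen (limit read from the data); inactive = the rest.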 Shown is part of a subset that was picked to be rich in actives.
These compounds were tested against Alkaline phosphatase, tissue-nonspecific isozyme (Homo sapiens) (UniProt P05186) (assay: blockers of alkaline phosphatase TNAP activity – biochemical, luminescent, no phosphate acceptor, uHTS, primary screen (AID 1012;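 note: 0% = DMSO negative control and 100% = EDTA positive control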)). Details: purified TNAP, CDP-star luminescence, 30 min; at 20 µM; stronger effect = higher value.
Alkaline phosphatase, tissue-nonspecific isozyme (Homo sapiens), sequence (P05186 whole entry, looked up): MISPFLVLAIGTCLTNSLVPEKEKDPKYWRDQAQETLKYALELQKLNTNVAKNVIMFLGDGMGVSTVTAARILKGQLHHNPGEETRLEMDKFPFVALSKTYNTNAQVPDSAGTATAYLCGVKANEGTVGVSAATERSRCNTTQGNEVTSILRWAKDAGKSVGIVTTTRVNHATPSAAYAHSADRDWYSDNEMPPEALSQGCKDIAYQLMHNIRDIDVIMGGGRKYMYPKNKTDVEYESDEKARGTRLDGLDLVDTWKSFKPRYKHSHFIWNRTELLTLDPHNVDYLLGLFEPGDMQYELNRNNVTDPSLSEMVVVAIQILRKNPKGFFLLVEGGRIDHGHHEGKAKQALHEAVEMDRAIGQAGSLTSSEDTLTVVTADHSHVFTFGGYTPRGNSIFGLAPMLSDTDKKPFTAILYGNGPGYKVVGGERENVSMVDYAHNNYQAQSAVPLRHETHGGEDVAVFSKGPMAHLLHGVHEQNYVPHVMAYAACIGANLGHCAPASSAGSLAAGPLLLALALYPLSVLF

Structure (SMILES)	inhibition
CC(C)NC(=O)NCCCCCCS(C)=O (configuration not stated)	-6.1% (inactive)
COc1ccc(N2C(=O)CNC2=S)cc1	-13.2% (inactive)
CC(C)(C)C(=O)N1CCC[C@@]1(CO)C(=O)O	-10.8% (inactive)
CC(=O)NCC(=O)N1CCCC(C(=O)c2ccc3c4c(cccc24)CC3)C1 (configuration not stated)	-8.9% (inactive)
CCOC(=O)c1cc2c(=O)[nH]c(C(Cl)(Cl)Cl)nc2o1	-11% (inactive)
COc1ccc(-c2nc(CN3CCN(c4ncccn4)CC3)c(C)o2)cc1C	-13.8% (inactive)
Cc1[nH][nH]c(=O)c1C(c1ccc(-c2ccc(Cl)cc2)o1)c1c(C)[nH][nH]c1=O	-57.7% (inactive)
CCCCNC(=O)N1CCN(S(C)(=O)=O)CC1	-6.4% (inactive)
CCn1c(SCc2ccccc2)nc2c(c1=O)SCC2	-14% (inactive)
COCCNC(=O)NC(=O)COC(=O)C1(c2ccc(Cl)cc2)CC1	-9.9% (inactive)
C=CCn1c(CCNC(=O)c2cccs2)n[nH]c1=S	-3.9% (inactive)
c1ccc2c(NC3C4CC5CC(C4)CC3C5)nc(N3CCOCC3)nc2c1 (configuration not stated)	-15.9% (inactive)
Cc1cc2c(cc1C)[n+](C)cn2CC(O)COCC1CC=CCC1 (configuration not stated)	-9.6% (inactive)
Cc1ccc(C(=O)OC2CCCN(C)C2)cc1 (configuration not stated)	-10.2% (inactive)
CCOc1ccccc1N1CCN(C(=O)COc2ccc3c(C)cc(=O)oc3c2)CC1	-11% (inactive)
COc1nc(N(C)C)nc(N2CC(=O)N(CCNS(=O)(=O)c3ccc(C)cc3)C2=N)n1	-3.4% (inactive)

Structure (SMILES)	inhibition
CCS(=O)(=O)n1nc(-c2ccccc2)nc1SCc1ccccc1	61.1% (active)
COc1ccc(NS(=O)(=O)c2cc(NC(=O)/C=C/c3cc(OC)c(OC)c(OC)c3)ccc2N2CCCCC2)cc1	-3.9% (inactive)
CC(C)(C)C1CCC(OC(=O)CCC(=O)Nc2ccccc2)CC1 (configuration not stated)	-5.1% (inactive)
COCc1[nH]nc2c1C(C1C=CCCC1)C(C#N)=C(N)O2 (configuration not stated)	14.2% (inactive)
COCCNC(=O)c1ccccc1NS(=O)(=O)c1ccc(C)c([N+](=O)[O-])c1	-7.3% (inactive)
c1nnc2c3c4c(sc3ncn12)CCC4	-10.6% (inactive)
COc1cccc(NC(=O)CS(=O)(=O)c2cn(CC(=O)N3CCOCC3)c3ccccc23)c1	-14.3% (inactive)
COc1ccc(Cl)cc1NC(=O)[C@@H]1CCCN1C(=O)c1cccs1	-0.4% (inactive)
COc1ccc(-c2[nH]ncc2CN(C)Cc2cc(C)[nH]n2)c(F)c1	46.2% (inactive)
CCOc1cc(N2CCOCC2)c(OCC)cc1NC(=O)c1ccc(C)s1	-8.9% (inactive)
CC(=O)NC(=S)NNC(=O)c1ccc(Br)cc1	-155% (inactive)
Cc1ccccc1C(=O)Nc1ccc(N2CCCCCC2)cc1	-10.8% (inactive)
CCOC(=O)C1=C(C)NC(=S)NC1c1cccs1 (configuration not stated)	-12.7% (inactive)
COc1cc2[nH]c(=O)n(Cc3ccc(C(=O)NC4CCN(Cc5ccccc5)CC4)cc3)c(=O)c2cc1OC	1.5% (inactive)
Cc1ccc(NC(=O)COC(=O)CCc2nc3ccccc3n2-c2ccccc2)c(C)c1	-12.9% (inactive)
NS(=O)(=O)c1ccc(CNC(=O)c2ccc(Cl)cc2[N+](=O)[O-])cc1	-22.8% (inactive)

From PubChem BioAssay AID1012 (Sanford-Burnham Center for Chemical Genomics, 2008)
